Data on 10 compounds can be found in PubChem BioAssay.

Active and inactive are the calls of the source.

Assay [1] can be described thus: small molecules captured by biotinylated probe aFSTL3 – biochemical, small-molecule microarray, fluorescence 635/667, stem cell growth factor project, primary screen (AID 1064).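 Further: measures binding of the biotinylated anti-FSTL3 antibody to printed compounds.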 The following applies: higher = more signal.
The nature of assay [2]: binders from COS7 lysate, DM2A8 probe, primary screen, torsin A project, cell lysate, small-molecule microarray, fluorescence 635/667 (AID 1065). The following applies: higher = more signal, COS7 lysate expressing mutant human TOR1A.
Assay [3] in a line: small molecules captured by biotinylated probe aFGF2 – biochemical, small-molecule microarray, fluorescence 635/667, stem cell growth factor project, primary screen (AID 1067).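 Further: measures binding of biotinylated aFGF2 protein to printed compounds on slides; z-score merges feature fluorescence and signal-to-noise across triplicate slides.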 Conditions: higher = more signal.
A short description of assay [4]: small molecules captured by biotinylated probe aFGF10 – biochemical, small-molecule microarray, fluorescence 635/667, stem cell growth factor project, primary screen (AID 1071).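 Further: score merges 667 nm spot intensity and signal to noise from triplicate slides.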 The following applies: higher = more signal.
Assay [5] addresses Neurogenic locus notch homolog protein 2 (Homo sapiens) (UniProt Q04721). Kind of assay: small molecules binding Notch2 protein – biochemical, small-molecule microarray, 635 nm fluorescence, stem cell growth factors, primary screen (AID 1073). Conditions: higher = more signal.
The target of assay [6] is Pro-neuregulin-1, membrane-bound isoform (Homo sapiens) (UniProt Q02297). Kind of assay: small molecules binding neuregulin-1 protein – biochemical, small-molecule microarray, fluorescence 635/667, psychiatric disease protein project, primary screen (AID 1075).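 Further: score combines 667 nm spot fluorescence with signal to noise.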 The following applies: NRG1 binding, 635 nm fluorescence, higher = more signal.
Sequence of Pro-neuregulin-1, membrane-bound isoform (Homo sapiens) (Q02297 whole entry, looked up, the tested form may be a part, canonical isoform): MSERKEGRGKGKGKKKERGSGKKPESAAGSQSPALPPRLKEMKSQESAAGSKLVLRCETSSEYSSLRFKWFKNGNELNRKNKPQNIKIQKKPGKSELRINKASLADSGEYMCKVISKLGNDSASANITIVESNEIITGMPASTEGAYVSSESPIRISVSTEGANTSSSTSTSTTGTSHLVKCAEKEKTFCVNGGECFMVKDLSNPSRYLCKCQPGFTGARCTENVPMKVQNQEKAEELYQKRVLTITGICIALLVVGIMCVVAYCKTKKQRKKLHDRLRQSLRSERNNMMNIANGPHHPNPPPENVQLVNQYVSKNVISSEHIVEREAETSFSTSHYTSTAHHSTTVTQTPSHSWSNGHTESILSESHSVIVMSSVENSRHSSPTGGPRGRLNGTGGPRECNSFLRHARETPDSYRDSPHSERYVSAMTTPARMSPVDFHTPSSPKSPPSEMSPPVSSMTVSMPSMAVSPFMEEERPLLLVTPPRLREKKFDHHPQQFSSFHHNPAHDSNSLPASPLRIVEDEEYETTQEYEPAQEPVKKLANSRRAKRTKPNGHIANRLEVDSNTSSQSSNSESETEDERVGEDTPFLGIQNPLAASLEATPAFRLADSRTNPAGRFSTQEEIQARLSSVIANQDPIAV
In assay [7] the test system is Neuregulin-1 EGF-like domain. Kind of assay: small molecules binding NRG1 EGF domain – biochemical, small-molecule microarray, 635 nm fluorescence, primary screen (AID 1081).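 Further: binding of the protein to compounds printed on small-molecule microarray slides.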 Conditions: higher = more signal.
The nature of assay [8]: FRG1 expression reporter modulators in myotubes – cell-based, C2C12 myotubes, firefly/Renilla luciferase, luminescence, FRG1 inhibition for FSHD, primary screen (AID 1084). Conditions: FRG1 promoter luciferase, higher = more signal, called active from +8 up or from −8 down.
The nature of assay [9]: small molecules captured by biotinylated probe aFST – biochemical, small-molecule microarray, fluorescence 635/667, stem cell growth factor project, primary screen (AID 1086).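 Further: score merges 667 nm fluorescence with signal-to-noise of each printed compound spot.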 Conditions: higher = more signal.
A short description of assay [10]: binders of probe aHhip on microarray, primary screen, stem cell growth factor project, biochemical, small-molecule microarray, fluorescence 635/667 (AID 1087).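 Further: score merges spot fluorescence at 667nm with spot signal to noise ratio.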 Conditions: higher = more signal.
The subject of assay [11] is PRMT1 (protein arginine N-methyltransferase 1). Kind of assay: small molecules binding arginine methyltransferase PRMT1 – biochemical, small-molecule microarray, 635 nm fluorescence, primary screen (AID 1088).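 Further: binding of Prmt1 protein to compounds spotted on small-molecule microarray slides.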 Conditions: higher = more signal.
A short description of assay [12]: growth effects on S. cerevisiae YJM789 – YJM789 clinical isolate, OD600, 24 h, basal, primary screen (AID 1089).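 Further: growth of clinical yeast isolate S. cerevisiae YJM 789 seeded 1000 cells per well; test concentration not given here.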 Conditions: higher = more signal, called active from +8 up or from −8 down.
Assay [13] in a line: S. pombe growth modifiers, basal conditions – strain 972, OD600, 24 h, no modulator, primary screen (AID 1090).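 Further: basal condition with compound alone and no growth modifier present; test concentration not given here.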 Conditions: S. pombe 972 growth, higher = more signal, called active from +8 up or from −8 down.
A short description of assay [14]: budding yeast growth modifiers under rapamycin – strain BY4716, OD600, 96 h, primary screen (AID 1091). Further: test concentration not given here. Conditions: S. cerevisiae BY4716 + rapamycin, higher = more signal, called active from +8 up or from −8 down.
The target in assay [15] is Torsin-1A-interacting protein 2 (Homo sapiens) (UniProt Q8NFQ8). Kind of assay: small molecules binding lysate-expressed LULL1 – cell lysate, human LULL1 lysate, 635/667 nm fluorescence, primary screen (AID 1092).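 Further: probe is lysate of COS7 cells overexpressing human LULL1; score merges per-feature 667 nm fluorescence with signal-to-noise.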 Conditions: small-molecule microarray, hLULL1 lysate binding, 635 nm fluorescence; higher = more signal.
Sequence of Torsin-1A-interacting protein 2 (Homo sapiens) (Q8NFQ8 whole entry, looked up): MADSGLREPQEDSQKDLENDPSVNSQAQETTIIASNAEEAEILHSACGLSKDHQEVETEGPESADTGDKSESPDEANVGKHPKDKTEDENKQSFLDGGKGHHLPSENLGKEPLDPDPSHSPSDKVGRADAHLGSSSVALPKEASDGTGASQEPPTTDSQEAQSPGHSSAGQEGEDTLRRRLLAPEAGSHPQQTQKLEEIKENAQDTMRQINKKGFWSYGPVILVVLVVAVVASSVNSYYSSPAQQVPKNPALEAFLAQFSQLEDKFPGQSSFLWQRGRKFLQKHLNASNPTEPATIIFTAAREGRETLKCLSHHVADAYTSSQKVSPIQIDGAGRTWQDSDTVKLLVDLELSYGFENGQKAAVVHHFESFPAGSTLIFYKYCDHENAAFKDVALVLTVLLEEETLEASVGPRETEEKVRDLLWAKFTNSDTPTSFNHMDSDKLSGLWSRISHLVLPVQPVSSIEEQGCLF
Assay [16] can be described thus: optical density change of DRC41 E. coli – strain DRC41, OD650, 24 h, E. coli filamentation project, primary screen (AID 1093).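 Further: MC1000 strain lacking acrAB efflux and sulA so SOS filamentation is blocked; test concentration not given here.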 The following applies: E. coli DRC41 growth, higher = more signal, called active from +8 up or from −8 down.
Assay [17] can be described thus: probe aLefty2 binding to arrayed compounds – biochemical, biotinylated probe, 635/667 nm fluorescence, primary screen (AID 1094).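 Further: score merges spot fluorescence near 667 nm with spot signal-to-noise ratio.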 The following applies: small-molecule microarray, higher = more signal.
Assay [18] deals with Noggin (protein binding on small-molecule microarray). Kind of assay: small molecules binding Noggin protein – biochemical, 635/667 nm fluorescence, primary screen (AID 1095).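 Further: score merges 667 nm feature fluorescence with signal to noise over triplicate slides.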 Conditions: 635 nm fluorescence, higher = more signal.
In assay [19] the target is Neurogenic locus notch homolog protein 3 (Homo sapiens) (UniProt Q9UM47). Kind of assay: small molecules binding NOTCH3 protein – biochemical, 635/667 nm fluorescence, primary screen (AID 1096). Conditions: small-molecule microarray, 635 nm fluorescence, higher = more signal.
The nature of assay [20]: probe aEGFR binding to arrayed compounds – biochemical, biotinylated probe, 635/667 nm fluorescence, primary screen (AID 1097).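 Further: probe is a biotinylated anti-EGFR antibody binding compounds printed on slides; score combines fluorescence near 667 nm and signal to noise of each spot.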 Conditions: small-molecule microarray, higher = more signal.

Sequence of Neurogenic locus notch homolog protein 2 (Homo sapiens) (Q04721 whole entry, looked up, canonical isoform): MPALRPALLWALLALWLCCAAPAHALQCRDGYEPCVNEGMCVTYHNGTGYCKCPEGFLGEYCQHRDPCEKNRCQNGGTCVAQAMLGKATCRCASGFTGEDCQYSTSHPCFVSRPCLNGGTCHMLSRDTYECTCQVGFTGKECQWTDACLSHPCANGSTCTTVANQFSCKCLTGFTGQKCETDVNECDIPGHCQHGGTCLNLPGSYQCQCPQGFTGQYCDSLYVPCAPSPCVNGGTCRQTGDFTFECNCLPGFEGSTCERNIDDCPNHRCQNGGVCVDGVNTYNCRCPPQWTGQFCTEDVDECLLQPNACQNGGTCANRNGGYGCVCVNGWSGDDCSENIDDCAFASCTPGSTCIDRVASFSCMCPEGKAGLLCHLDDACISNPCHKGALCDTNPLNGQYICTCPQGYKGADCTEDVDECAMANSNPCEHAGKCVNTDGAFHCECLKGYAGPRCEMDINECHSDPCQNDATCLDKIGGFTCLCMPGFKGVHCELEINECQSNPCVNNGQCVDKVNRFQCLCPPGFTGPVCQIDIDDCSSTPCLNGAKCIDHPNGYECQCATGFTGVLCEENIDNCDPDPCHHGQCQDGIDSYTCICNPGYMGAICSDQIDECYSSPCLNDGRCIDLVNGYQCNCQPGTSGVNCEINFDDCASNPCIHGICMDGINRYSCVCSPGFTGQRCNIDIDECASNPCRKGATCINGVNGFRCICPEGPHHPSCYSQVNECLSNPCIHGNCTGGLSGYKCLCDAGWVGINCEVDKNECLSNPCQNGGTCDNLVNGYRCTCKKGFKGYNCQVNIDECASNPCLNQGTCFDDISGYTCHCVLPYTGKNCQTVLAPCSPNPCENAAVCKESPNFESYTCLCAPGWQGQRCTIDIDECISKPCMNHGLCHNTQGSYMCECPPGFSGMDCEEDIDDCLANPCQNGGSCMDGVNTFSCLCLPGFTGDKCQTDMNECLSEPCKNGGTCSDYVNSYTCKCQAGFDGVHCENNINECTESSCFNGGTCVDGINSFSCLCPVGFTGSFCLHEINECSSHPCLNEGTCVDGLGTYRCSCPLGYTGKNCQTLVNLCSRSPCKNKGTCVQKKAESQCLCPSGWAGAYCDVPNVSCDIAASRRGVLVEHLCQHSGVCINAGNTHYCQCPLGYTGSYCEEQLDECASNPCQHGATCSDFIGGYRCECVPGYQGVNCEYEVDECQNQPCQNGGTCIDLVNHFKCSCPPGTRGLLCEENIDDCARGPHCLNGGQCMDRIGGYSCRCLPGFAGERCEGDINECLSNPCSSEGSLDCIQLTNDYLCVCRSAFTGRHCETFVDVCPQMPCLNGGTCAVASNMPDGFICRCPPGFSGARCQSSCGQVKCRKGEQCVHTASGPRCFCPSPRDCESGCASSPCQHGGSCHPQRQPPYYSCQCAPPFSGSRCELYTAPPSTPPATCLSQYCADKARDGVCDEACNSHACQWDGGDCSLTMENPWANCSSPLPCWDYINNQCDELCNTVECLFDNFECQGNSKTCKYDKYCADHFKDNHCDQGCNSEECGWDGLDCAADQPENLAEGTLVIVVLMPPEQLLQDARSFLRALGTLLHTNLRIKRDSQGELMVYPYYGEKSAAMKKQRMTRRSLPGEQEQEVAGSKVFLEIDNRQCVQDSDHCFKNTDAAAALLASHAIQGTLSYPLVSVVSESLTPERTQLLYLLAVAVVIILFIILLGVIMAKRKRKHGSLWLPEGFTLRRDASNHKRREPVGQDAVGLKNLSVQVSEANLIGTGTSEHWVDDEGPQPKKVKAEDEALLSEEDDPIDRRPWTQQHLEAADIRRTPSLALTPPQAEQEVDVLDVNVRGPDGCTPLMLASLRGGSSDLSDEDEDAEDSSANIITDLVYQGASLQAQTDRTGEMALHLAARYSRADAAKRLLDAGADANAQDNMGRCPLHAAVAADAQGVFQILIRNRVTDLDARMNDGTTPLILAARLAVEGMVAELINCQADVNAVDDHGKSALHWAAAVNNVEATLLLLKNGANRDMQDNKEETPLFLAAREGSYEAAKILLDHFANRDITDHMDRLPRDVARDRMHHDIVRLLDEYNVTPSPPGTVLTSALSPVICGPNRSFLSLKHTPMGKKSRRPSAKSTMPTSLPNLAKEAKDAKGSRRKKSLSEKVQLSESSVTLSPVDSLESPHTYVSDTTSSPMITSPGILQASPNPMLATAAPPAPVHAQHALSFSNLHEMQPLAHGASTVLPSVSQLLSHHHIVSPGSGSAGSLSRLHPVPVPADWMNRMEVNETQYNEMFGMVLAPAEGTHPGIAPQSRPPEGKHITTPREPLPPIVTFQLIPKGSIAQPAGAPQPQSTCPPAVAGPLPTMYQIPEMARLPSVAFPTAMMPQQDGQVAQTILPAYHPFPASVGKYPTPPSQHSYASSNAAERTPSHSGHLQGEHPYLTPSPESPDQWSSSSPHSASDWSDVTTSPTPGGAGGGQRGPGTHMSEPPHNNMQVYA

For `CCOC(=O)C1=CC[C@@H](c2ccccc2)N(S(=O)(=O)c2ccc(C)cc2)[C@H]1C`, the composite z-score was -0.386 in [1]; 1.09 in assay [2]; 0.0257 in assay [3]; 1.11 in assay [4]; 1.59 in [5]; 1.45 in [6]. For the same compound, the composite z-score was 1.12 in assay [7]; 0.691 in assay [9]; -0.0994 in [10]; 1.53 in [11]; 3.41 in [15]; 0.0018 in [17]. Further, the composite z-score stood at 0.672 in assay [18], 1.09 in assay [19] and 0.114 in assay [20]. Besides, the z-score in assay [8] was -2.8 (inactive); in [12] it was 0.889 (inactive); in assay [13], -0.212 (inactive); in assay [14], 2.81 (inactive); in assay [16], -0.607 (inactive).

`C#C[C@H](O[Si](C#Cc1ccccc1)(C(C)C)C(C)C)c1ccccc1`: the composite z-score in assay [1] is -0.16; in assay [2], -0.232; in [3] it was -0.0956; in assay [4], 0.125; in assay [5] it was -0.677; in assay [6], -0.328. For the same compound, the composite z-score in assay [7] was -0.305; in assay [9] it was -0.649; in assay [10] it was -0.233; in assay [11] it was 0.0132; in [15] it was 0.504; in [17], -0.279. The composite z-score in assay [18] is -0.251; in assay [19] it was -0.406; in assay [20], -0.25. For the same compound, the z-score in [8] is 1.15 (inactive); in assay [12] it was -22.2 (active); in assay [13], -20.1 (active); in assay [14] it was -2.8 (inactive); in [16] it was -0.227 (inactive).

For `O=C/C=C/c1ccccc1Cl`, the composite z-score in assay [1] is 0.206; in assay [2] it was -0.0907; in [3] it was -0.093; in [4] it was -0.0502; in assay [5] it was -0.221; in assay [6], 1.05. For the same compound, the composite z-score in assay [7] is -0.118; in assay [9] it was 0.224; in assay [10], 0.171; in assay [11], -0.284; in assay [15], 0.54; in assay [17], -0.0336. For the same compound, the composite z-score in [18] is -0.479; in assay [19], -0.709; in assay [20] it was -0.18. The z-score in assay [8] is 1.58 (inactive); in assay [12], 1.68 (inactive); in [13], -11 (active); in [14], -0.6 (inactive); in assay [16] it was 0.0791 (inactive).

As to `C=CC[C@]1(C(=O)O)N=C(c2ccc(OCCCO)cc2)O[C@H]1c1ccccc1`, the composite z-score is 1.03 in assay [1]; -0.269 in assay [2]; -0.0985 in [3]; -0.2 in [4]; -0.0704 in assay [5]; 1.87 in [6]. In addition, the composite z-score in assay [7] was 1.12; in [9], 0.0226; in assay [10], -0.169; in [11], 0.707; in assay [15], 3.29; in assay [17] it was -0.0199. Besides, the composite z-score in assay [18] is -1.1; in assay [19] it was -0.888; in assay [20], -0.0936. Besides, the z-score in assay [8] is 0.197 (inactive); in assay [12], -0.435 (inactive); in [13], -2.83 (inactive); in assay [14] it was -1.08 (inactive); in assay [16] it was 0.597 (inactive).

Consider `CC(=O)NCCCC[C@@H]1NC(=O)[C@@H]2C[C@H](C(=O)NCCCCCNC(=O)CS)[C@H](c3ccc(O)cc3)N2C1=O`, for which the composite z-score is 0.123 in assay [1]; -0.383 in assay [2]; -0.226 in assay [3]; -1.38 in [4]; -0.83 in assay [5]; 0.0942 in [6]. In addition, the composite z-score in [7] was 1.15; in [9], -0.735; in assay [10], -0.388; in [11] it was 0.483; in assay [15], -0.0471; in assay [17] it was -0.149. Moreover, the composite z-score in [18] was 1.11; in assay [19] it was 0.108; in assay [20] it was -0.212. Further, the z-score is -1.14 (inactive) in [8]; -2.05 (inactive) in [12]; -1.83 (inactive) in assay [13]; -1.55 (inactive) in assay [14]; 2.99 (inactive) in [16].

Take `CCCC=C(CCC)[C@@H](NS(=O)(=O)c1ccc(-c2ccccc2)cc1)c1ccc(C(=O)OC)cc1`: the composite z-score in assay [1] was 0.184; in assay [2] it was -0.337; in assay [3], -0.0363; in assay [4], -0.198; in [5], 0.268; in assay [6] it was -0.33. Besides, the composite z-score in assay [7] was -0.656; in assay [9], -0.212; in assay [10] it was -0.0994; in [11] it was 0.266; in assay [15] it was 1.76; in assay [17], -0.119. Moreover, the composite z-score in assay [18] is -0.666; in assay [19] it was -0.616; in [20], -0.059. Further, the z-score in [8] was 1.55 (inactive); in [12] it was 0.282 (inactive); in [13] it was -1.51 (inactive); in [14] it was 0.284 (inactive); in [16], -1.9 (inactive).

Turning to `Cc1ccc([C@@H]2CC=C(C(=O)O)[C@H](c3ccccc3)N2S(=O)(=O)c2ccc(C)cc2)cc1`, the composite z-score in assay [1] is 0.65; in [2], 0.436; in [3] it was 0.358; in [4], 1.02; in assay [5], 1.49; in assay [6], 1.82. For the same compound, the composite z-score was 1.35 in assay [7]; 0.549 in assay [9]; 0.0623 in [10]; 1.55 in assay [11]; 3.24 in [15]; 0.755 in [17]. The composite z-score was -0.971 in assay [18], 0.673 in assay [19] and 0.0582 in assay [20]. Further, the z-score is -3.57 (inactive) in assay [8]; -0.0782 (inactive) in assay [12]; -0.249 (inactive) in assay [13]; -0.269 (inactive) in assay [14]; -1.25 (inactive) in [16].

Take `C=CC[C@@]12N=C(c3ccc(OCCCO)cc3)O[C@@H]1c1ccccc1CN(Cc1ccccc1)C2=O`: the composite z-score in assay [1] is 1.36; in [2] it was 0.845; in assay [3] it was -0.0043; in assay [4], 0.245; in assay [5], 0.477; in assay [6] it was 0.713. Moreover, the composite z-score in assay [7] was 1.16; in assay [9], 0.15; in assay [10] it was -0.138; in [11], 1.54; in [15], 2.86; in [17], 0.258. Further, the composite z-score was determined as 0.347 in assay [18], 0.7 in assay [19] and 0.0122 in [20]. In addition, the z-score in assay [8] was -4 (inactive); in assay [12], -0.127 (inactive); in [13], -3.56 (inactive); in assay [14] it was 5.67 (inactive); in assay [16], 1.1 (inactive).

Regarding `COc1ccc([Si](C)(C)[C@@H]2[C@@H](CCO)O[C@]3(C(=O)N(Cc4ccc(NC(=O)[C@H](C)O)cc4)c4ccccc43)[C@H]2C)cc1`, the composite z-score in [1] was 0.0169; in [2], 0.395; in assay [3], -0.0606; in [4], 0.585; in assay [5], 0.684; in [6], 1.05. Also, the composite z-score was 1.19 in assay [7]; 0.152 in assay [9]; -0.0618 in [10]; 1.47 in assay [11]; 2.42 in assay [15]; 0.12 in assay [17]. Also, the composite z-score in [18] is 0.123; in assay [19] it was 0.62; in assay [20], -0.102. In addition, the z-score in assay [8] was -4.16 (inactive); in assay [12], 3.17 (inactive); in [13] it was -1.06 (inactive); in [14], 14.8 (active); in assay [16], 1.78 (inactive).

Turning to `COc1ccc([Si](C)(C)[C@H]2[C@H](CC(=O)N3Cc4ccccc4C[C@H]3CO)O[C@@]3(C(=O)N(Cc4cccc(N5CCOC5=O)c4)c4ccccc43)[C@@H]2C)cc1`, the composite z-score in [1] is 0.0766; in assay [2], 0.882; in [3] it was -0.128; in assay [4] it was 0.157; in assay [5], 0.123; in assay [6] it was 0.676. Moreover, the composite z-score in assay [7] was 0.95; in [9], 0.158; in assay [10], -0.264; in [11] it was 1.34; in assay [15] it was 0.662; in assay [17], 0.0939. The composite z-score in assay [18] was 1.22; in assay [19], 0.932; in assay [20], -0.0169. Moreover, the z-score in assay [8] is -2.72 (inactive); in [12], -0.541 (inactive); in [13], 0.319 (inactive); in assay [14], 0.18 (inactive); in assay [16] it was 1.4 (inactive).
